This is part of a sample that, as a whole, favours compounds with a hit. Of some 83,000 tested, about 20% had one in any assay.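 Activity criterion: percent growth below 10, measured after cells in 96-well plates were exposed to a single compound concentration for 48 hours.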 Unmarked numbers belong to inactive results. Active and inactive are the calls of the source.
What follows are compounds tested on HCT-15 colon (assay: NCI-60 one-dose screen, 48 h (100 = growth as untreated, 0 = no growth, -100 = all killed)). Conditions: 10 µM.

First: Cc1c(-c2ccccc2)[nH]c2ccccc12
Second: NCc1c(O)ccc2ccccc12
The growth of the first is higher: 106% for the first, 98.2% for the second.

Compared with `COc1ccc(C(C#N)=C2C=CC(=NO)C=C2)cc1`, `O=C1C=CC(=O)N1c1ccc(N2C(=O)C=CC2=O)cc1` is lower in growth: 91.5% for the first, 91.4% for the second.

Compared with `COc1ccc(N)c2c1C(=O)c1ccccc1C2=O`, `Cc1cc(C)c(N2C(=O)CC(Sc3ccccc3N)C2=O)c(C)c1` (stereo not drawn) is lower in growth: 87.1% for the first, 58% for the second.

First: Cc1cc(N=C2C=CC(=[N+](C)C)C=C2)c(N)cc1N
Second: Cc1cc(Cl)ccc1NC(=O)/C(Cl)=C1/Sc2ccccc2NC1=O
The growth of the first is higher: 109% for the first, 88.2% for the second.

Compared with `O=C(CNS(=O)(=O)Cc1ccccc1)NNc1ccccc1`, `O=C(NC(=S)Nc1ccccn1)c1ccccc1` is higher in growth: 27.8% for the first, 100% for the second.

Compared with `N#C/C(=C/N1C(=O)/C(=C/c2ccc([N+](=O)[O-])cc2)SC1=S)c1nc2ccccc2s1`, `CN(CC(=O)O)c1ccc(/C=C/c2ccnc3ccccc23)cc1` is lower in growth: 95.6% for the first, 84.5% for the second.

`CN(C)CCNc1cccc2sc3ccc(O)cc3c(=O)c12` showed a growth of 26.9%.

With `CC[C@@]1(OC(=O)CN(C)C)C(=O)OCc2c1cc1n(c2=O)Cc2cc3c(N)cccc3nc2-1` the growth was 6.43% (active).
`N#CC(=C1C=CC(=NO)C=C1)c1ccccc1` was tested, and the growth was 9.7% (active).
`COc1cc(N)ccc1Nc1c2ccccc2nc2ccccc12` was tested, and the growth was -10.1% (active).
With `O=C1c2ccccc2CCC1(Br)Br` the growth was -57% (active).
With `ClCCn1c(CCl)nc2ccc(Cl)cc21` the growth was -31.5% (active).

— PubChem BioAssay (NCI)
